The list is not random: actives were taken first. Their share in the collection is about 12%.
CHX counter: counter-screen for Shiga toxin inhibitors: cycloheximide protein synthesis inhibition | max response, % | cell reporter, cycloheximide protein synthesis inhibition counterscreen | hit rate 12% among 300,000; in the data active means max response mostly above about 13%, no sharp cut-off; inactive means mostly below about 14%; further: read at 38.3 µM for the half of the compounds with a filed dose
SARS PLP yeast: SARS-CoV PLP inhibition in yeast | S. cerevisiae expressing SARS-CoV PLpro, growth rescue | Potency, µM (titrated, usually from 32.9 µM), hits mostly activators | hit rate 0.19% among 330,000; further: nearly all actives have a fitted effect of over 55% in size
NS1 function inh: inhibitors of influenza NS1 protein function; AID 2326; Potency, µM (titrated, usually from 46.1 µM); hit rate 0.4% among 270,000; further: actives are rising curves; nearly all actives have a fitted effect of over 50% in size
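Read-out: OD600 growth recovery of NS1-expressing budding yeast. Cells grown overnight at 30C in -URA glucose medium, washed, resuspended and diluted 1:100 in 2% galactose assay medium, pH 6.0. Same strain lacking NS1 served as positive control.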
Shiga inhibitor: blocks Shiga toxin action in Vero cells. Vero cells, Shiga toxin protein synthesis inhibition reporter. inhibition, % at 38.7 µM. hit rate 9.2% among 290,000; in the data active means inhibition mostly above about 28%, no sharp cut-off; inactive means mostly below about 43%
Large screens that a line does not name were inactive. Unless noted, the call rests on the fitted dose curve.

O=C(Nc1cccc(S(=O)(=O)N2CCCCC2)c1)c1ccccn1	CHX counter 27 (no result: NS1 function inh)
CSc1ccccc1OCc1cc(C(=O)NC2CCOC2)no1 (centres undefined)	CHX counter 49, Shiga inhibitor 49
Cc1nc2nc(-c3ccco3)nn2c(C)c1Cl	CHX counter 14
CC(=O)c1ccccc1NC(=O)CCN1C(=O)C2CCCCC2C1=O (centres undefined)	none (no result: CHX counter, NS1 function inh, Shiga inhibitor)
Cc1cc(C)cc(NC(=O)c2ccc(CSc3nnc(C)s3)cc2)c1	CHX counter 29, Shiga inhibitor 80
Cn1c(-c2ccc3c(c2)OCO3)cnc1NCc1ccccc1Cl	CHX counter 33, Shiga inhibitor 73
CC1CCN(C2=C(NS(=O)(=O)c3ccc(Cl)cc3)C(=O)c3ccccc3C2=O)CC1	CHX counter 22.5, Shiga inhibitor 84.6
N#Cc1ccc(NC(=O)Cn2cnc(S(=O)(=O)N3CCCC3)c2)cc1	none
O=c1[nH]c2ccccc2nc1/C=C/c1ccc(Cl)cc1	CHX counter 37, Shiga inhibitor 69 (no result: NS1 function inh)
Cc1nnc(Cn2cnc3c2c(=O)n(C)c(=O)n3C)o1	none
CCCCN(C(=O)c1ccccc1OCc1ccc(F)cc1)c1c(N)n(CC(C)C)c(=O)[nH]c1=O	none
CCOC(=O)CSc1nc(N)c2c3c(sc2n1)CCCC3	CHX counter 25
Nc1nonc1-n1nnc(C(=O)N/N=C/c2ccc(O)cc2)c1COc1ccc(F)cc1	none
Cc1cc(C)cc(OCC(=O)Nc2ccc(F)cc2)c1	none
O=C1CC[C@H](NC(=O)c2ccccc2)C(=O)N1	none (no result: CHX counter, SARS PLP yeast, Shiga inhibitor)
COc1cccc(C(=O)Oc2c(Br)cc(Br)cc2/C=N/NC(=O)c2cc(C)[nH]n2)c1	none
O=C(c1sc2ccccc2c1Cl)N1CCC2(CC1)OCCO2	CHX counter 12
CN1c2ccccc2C(C)(C)C12C=Cc1cc(O)ccc1O2 (centres undefined)	CHX counter 21
NC(=O)CC(NC(=O)Cc1cccc2ccccc12)c1ccc(N2CCN(c3ccc(F)cc3)CC2)c([N+](=O)[O-])c1 (centres undefined)	NS1 function inh inconclusive
CCCCc1ccc(/C=C2\C(=O)c3ccccc3C(O)=C2C(=O)OCC)cc1	CHX counter 16, Shiga inhibitor 30
CS(=O)(=O)N1CCN(c2nc3ccccc3s2)CC1	CHX counter 11.6
CCOc1ccc(/C=N/NC(=S)NC2CC3CCC2C3)cc1 (centres undefined)	none
COc1ccc(C(=O)NCCC2=CCCCC2)cc1[N+](=O)[O-]	CHX counter 24, Shiga inhibitor 41
O=S(=O)(c1ccc2c(c1)OCCO2)N1CCN(S(=O)(=O)c2cc(F)c(F)cc2F)CC1	none (no result: SARS PLP yeast, NS1 function inh)
COc1ccc(Cc2nc3ccc(C(=O)N4CCCN(C=O)CC4)cc3o2)cc1	SARS PLP yeast inconclusive
CCC(C)(C)c1ccc(Oc2cccc(C(=O)O)c2)cc1	CHX counter 39.4, Shiga inhibitor 163.1
COc1cccc(N(C(=O)c2csnn2)C(C(=O)NC2CCCC2)c2ccccc2)c1 (centres undefined)	none
CCOc1ccc(C(=O)NCC(C)C)cc1	CHX counter 22, Shiga inhibitor 57 (no result: SARS PLP yeast)
Cc1cc(C)cc(NC(=O)Cn2cc3c(n2)CCCCC3)c1	none
COc1cccc(-c2nnn(CC(=O)N3CCCCC3)n2)c1	CHX counter 21, Shiga inhibitor 41
CCCCc1nc2cc(C(=O)N3CCC[C@H]3CO)ccc2o1	CHX counter 20, Shiga inhibitor 39
Clc1ccc(-c2nc(-c3cc4cc(Cl)ccc4o3)cs2)cc1	none
O=C(N/N=C/c1ccc[nH]1)c1ccc([N+](=O)[O-])cc1	CHX counter 19.8
CCC(Sc1nc(C)cc(=O)[nH]1)C(=O)Nc1nc(-c2ccccc2)cs1 (centres undefined)	CHX counter 31
N=c1nc(N)nc2n1NC(c1ccc(F)cc1)=CS2	CHX counter 19.7
O=c1[nH]c(C2CCN(S(=O)(=O)c3ccc(C(F)(F)F)cc3)CC2)nc2c1nnn2Cc1ccccc1	NS1 function inh inconclusive
Cc1ccc(C2=CC(c3ccc(N(C)C)cc3)n3nnnc3N2)cc1 (centres undefined)	CHX counter 25.6
Cc1c(C)n2c(SCC(=O)N3CC(C)OC(C)C3)nnc2[nH]c1=O (centres undefined)	none (no result: CHX counter, NS1 function inh, Shiga inhibitor)
COc1ccccc1OCC(=O)NCC1CCCN(Cc2cnn(C)c2C)C1 (centres undefined)	none
CCC(C)NC(=O)CN(C1CCCCC1)S(=O)(=O)c1ccc(F)cc1 (centres undefined)	none
COc1ccc2oc(=O)c(C(=O)NCC3CCCO3)cc2c1 (centres undefined)	CHX counter 29
C/C(N)=C(/C#N)C(=O)COC(=O)CNS(=O)(=O)c1c(F)cccc1F	none
O=C(/C=C/Nc1nccs1)C(F)(F)Cl	CHX counter 35, Shiga inhibitor 102
CC1CCCCN1C(=O)/C=C/c1ccccc1[N+](=O)[O-] (centres undefined)	CHX counter 20
CCN(CC)c1ccc(/C=C/c2nc3ccccc3s2)cc1	CHX counter 40, Shiga inhibitor 127
CCn1c(SCC(=O)c2ccc(Cl)cc2)nnc1-c1ccoc1C	CHX counter 33, SARS PLP yeast inconclusive, Shiga inhibitor 17
O=C(Nc1ccc2c(c1)OCO2)C(=O)c1c[nH]c2ccccc12	CHX counter 28, Shiga inhibitor 72
O=C(Nc1ccccn1)c1cccs1	CHX counter 52, Shiga inhibitor 76 (no result: SARS PLP yeast)
Cc1ccc(SCc2cn3cc(Cl)ccc3n2)cc1	CHX counter 52, Shiga inhibitor 62
CCOC(=O)C(=CNc1ccc(NC2=NCC(C)S2)cc1)C(=O)OCC (centres undefined)	none
Cc1ccccc1CSCC(=O)Nc1ccccc1-c1ccccc1	none
Cc1cccc(-n2ncc3c2CCCC3NC(=O)CCN2CCCCO2)c1C (centres undefined)	none
COc1ccc(/C(C)=N\NC(=O)c2ccc3c(c2)OCO3)cc1OC	CHX counter 39 (no result: NS1 function inh)
Cc1cc(N)n(-c2ccc([N+](=O)[O-])cc2)n1	none (no result: NS1 function inh)
O=C(NC(=S)Nc1ccc(CN2CCCCC2)cc1)c1ccco1	none
COc1ccc(CCNC(=O)c2ccc3nc(N4CCCCC4)sc3c2)cc1OC	CHX counter 22, Shiga inhibitor 34
Cc1cc(N2CCN(C)CC2)nc2ccc(NC(=O)c3ccc(Br)o3)cc12	CHX counter 26, Shiga inhibitor 101
COc1cc(NC(=S)NCCc2ccccc2)c(OC)cc1NC(=O)CC(C)C	none (no result: NS1 function inh)
Cc1nc(SCc2ccccc2)c2ccsc2n1	none (no result: NS1 function inh)
CS(=O)(=O)c1cccc(C(=O)Nc2ccccc2Cc2ccccc2)c1	none
Cc1c(CC(=O)O)c(=O)oc2cc(OCc3ccc(F)cc3F)ccc12	none
Cc1cc(NC(=O)COc2ccccc2C(N)=O)no1	none (no result: CHX counter, NS1 function inh, Shiga inhibitor)
COc1ccc(CCn2c(O)cc3nn(-c4nc5ccccc5s4)c(=O)c-3c2C)cc1	NS1 function inh inconclusive
O=c1oc2cc(OCc3ccc(F)cc3F)ccc2cc1-c1ccc2ccccc2n1	SARS PLP yeast inconclusive
CCOC(=O)Cc1c(C)nc2c(-c3cccc(Br)c3)cnn2c1C	none
O/N=C/c1ccccc1OCc1ccccc1F	CHX counter 26, Shiga inhibitor 38
O=[N+]([O-])c1nn(-c2ccc3c(c2)OCCO3)n(O)c1=NC1CCCC1	CHX counter 32, Shiga inhibitor 42
O=C(O)c1cccc(-c2ccc(/C=N/NC(=O)c3cccnc3)o2)c1	CHX counter 83, Shiga inhibitor 171
Cc1ccc(-n2nc3c(=O)n(CCCC(=O)N4CCC(C)CC4)nc(C)c3c2C)cc1	none

Screening data deposited in PubChem by National Center for Advancing Translational Sciences (NCATS).
